Experimental data: the supplement of paper PMC10515830
Structures can show the parent of a compound that is named as a salt.

What was measured:
Conditions in all cases: 10 µM; exposure time 6 h
[1] = test system: Danio rerio larvae (5 dpf); assay: difference in excitability vs DMSO (percentage points); higher = more excitable than DMSO
Method in brief: (§1)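 In 96-well plates, 48 wild-type zebrafish larvae aged 5 dpf per compound received 100 µL egg water with library compound at 10 µM final for 6 h. Three hours into this, a 3-h programme of moving lines and 100 ms, 400Hz tones ran at 28.5 ℃ while plates were photographed every 6 s. Z-LaP Tracker scored the behaviours, and each is given as the compound mean minus the vehicle control mean in percentage points.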

[2] = test system: Danio rerio larvae (5 dpf); assay: difference in startle response vs DMSO (percentage points); higher = stronger startle than DMSO
Method in brief: as §1

[3] = test system: Danio rerio larvae (5 dpf); assay: difference in activity during first hour vs DMSO (percentage points); higher = more activity than DMSO
Method in brief: as §1

[4] = test system: Danio rerio larvae (5 dpf); assay: difference in habituation to acoustic stimuli vs DMSO (percentage points); higher = more habituation than DMSO
Method in brief: as §1

[5] = test system: Danio rerio larvae (5 dpf); assay: difference in combined optomotor response to red, green and blue moving lines vs DMSO (percentage points); higher = stronger optomotor response than DMSO
Method in brief: as §1

Structure (SMILES)	difference in excitability [1]	difference in startle response [2]	difference in activity during first hour [3]	difference in habituation to acoustic stimuli [4]	difference [5]
C=C1CC[C@H](O)C/C1=C/C=C1\CCC[C@]2(C)[C@@H]([C@H](C)CCCC(C)(C)O)CC[C@@H]12 [25-hydroxy Vitamin D3]	4.23	-8.24	8.17	-5.95	-5
CC(=O)N(O)CCCCCNC(=O)CCC(=O)N(O)CCCCCNC(=O)CCC(=O)N(O)CCCCCN [Deferoxamine (mesylate)]	4.87	-4.66	10.3	-2.2	2.91
C=C[C@]1(C)C[C@@H](OC(=O)CS[C@@H]2C[C@H]3CC[C@@H](C2)N3C)[C@]2(C)[C@H](C)CC[C@]3(CCC(=O)[C@H]32)[C@@H](C)[C@@H]1O [Retapamulin]	25.1	5.21	-2.58	1.86	5.67
N#Cc1ccc(Oc2ccc3c(c2)COB3O)cc1	-2.19	-0.784	-16.9	-15.1	-18.2
C[C@@H](O)[C@@H]1NC(=O)[C@H](CCCCN)NC(=O)[C@@H](Cc2c[nH]c3ccccc23)NC(=O)[C@H](Cc2ccccc2)NC(=O)[C@@H](NC(=O)[C@H](N)Cc2ccccc2)CSSC[C@@H](C(=O)N[C@H](CO)[C@@H](C)O)NC1=O [Octreotide (acetate)]	11.3	-0.00387	-5.09	-0.654	0.73
Nc1ncnc2c1ncn2[C@@H]1O[C@H](CO)[C@@H](O)[C@H]1O [Adenosine]	1.75	6.58	10	-5.11	5.99
O=C(O)c1cc(/N=N/c2ccc(S(=O)(=O)Nc3ccccn3)cc2)ccc1O [Sulfasalazine]	11.1	2.87	12.9	-2.35	4.25
CCc1c2c(nc3ccc(OC(=O)N4CCC(N5CCCCC5)CC4)cc13)-c1cc3c(c(=O)n1C2)COC(=O)[C@]3(O)CC [Irinotecan (hydrochloride hydrate)]	13.5	-2.28	0.361	2.44	2.92
COc1ccc(-c2ccc3cc(C(=O)O)ccc3c2)cc1C12CC3CC(CC(C3)C1)C2 [Adapalene]	-8.45	3.9	-0.172	-5	3.86
CNC(=C[N+](=O)[O-])NCCSCc1ccc(CN(C)C)o1 [Ranitidine (hydrochloride)]	-1.03	4.48	11.1	0.164	7.87
C#C[C@]1(O)CC[C@H]2[C@@H]3CCC4=CCCC[C@@H]4[C@H]3C(=C)C[C@@]21CC [Desogestrel]	16.3	-10.3	30.8	-6.42	-15.3
CNC(=C[N+](=O)[O-])NCCSCc1csc(CN(C)C)n1 [Nizatidine]	-3.87	-1.69	7.71	2.96	2.72
CC(=O)OCC(=O)[C@@]12N=C(C)O[C@@H]1C[C@H]1[C@@H]3CCC4=CC(=O)C=C[C@]4(C)[C@H]3[C@@H](O)C[C@@]12C [Deflazacort]	13.1	3.69	-3.59	-1.6	13.9
C[C@@H]1C[C@H]2[C@@H]3CCC4=CC(=O)C=C[C@]4(C)[C@@]3(F)[C@@H](O)C[C@]2(C)[C@@]1(O)C(=O)CO [Dexamethasone]	-4.56	-3.99	-6.96	0.952	3.79
S=P(N1CC1)(N1CC1)N1CC1	0.228	0.991	4.02	0.555	1.07
CC(C(=O)O)c1cccc(Oc2ccccc2)c1 (stereo not given) [Fenoprofen (calcium salt hydrate)]	5.22	0.479	-0.54	-2.86	-2.31
COC(=O)N[C@H](C(=O)N[C@@H](Cc1ccccc1)[C@@H](O)CN(Cc1ccc(-c2ccccn2)cc1)NC(=O)[C@@H](NC(=O)OC)C(C)(C)C)C(C)(C)C [Atazanavir]	-0.672	-1.55	-1.56	-0.953	2.7
CC(C)C[C@H](NC(=O)[C@H](CCc1ccccc1)NC(=O)CN1CCOCC1)C(=O)N[C@@H](Cc1ccccc1)C(=O)N[C@@H](CC(C)C)C(=O)[C@@]1(C)CO1 [Carfilzomib]	5.53	-0.402	4.53	2.38	4.24
CCNC(=O)CCC/C=C\C[C@@H]1[C@@H](/C=C/[C@@H](O)CCc2ccccc2)[C@H](O)C[C@@H]1O [17-phenyl trinor Prostaglandin F2α ethyl amide]	12.5	-5.26	14.8	-0.264	7.13
CCOc1cc(CC(=O)N[C@@H](CC(C)C)c2ccccc2N2CCCCC2)ccc1C(=O)O [Repaglinide]	2.26	7.77	14.4	0.755	1.85
CN1C2CCCC1CC(NC(=O)c1nn(C)c3ccccc13)C2 (stereo not given) [Granisetron (hydrochloride)]	5.31	0.419	15	0.641	7.51
CC(O)(P(=O)(O)O)P(=O)(O)O [Etidronate (sodium salt)]	5.12	2.23	11.4	-1.7	4.9
